Bioassay records (PubChem)
In the library only some 21% were active in any assay of this set; here they are far more common.
Pf growth 48h – P. falciparum growth inhibition at 48 hours (one generation) | P. falciparum luciferase growth in erythrocytes, 48 h | Potency, µM (titrated, usually from 28.7 µM), inactives show at the top dose activity change, negative = inhibition, most hits filed as inhibitors | actives 5.9% (n = 310,000) | AID 504832; also: potency is read from the fitted curve at half-maximal effect; % is scaled to controls: 0 for no effect and ±100 for the full control effect
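Here the parasites carry a stable luciferase gene and grow inside erythrocytes in Albumax-based RPMI medium with compound for one erythrocytic cycle. Activity is scored as loss of luminescent signal.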
Cycloheximide cs – affects cycloheximide protein synthesis inhibition readout, counter-screen; cell reporter, cycloheximide protein synthesis inhibition counterscreen; max response, %; actives 12% (n = 300,000); AID 2314; in the data active = max response mostly above about 13%, no sharp cut-off; inactive = mostly below about 14%; also: read at 38.3 µM for the half of the compounds with a filed dose; 0% is about no effect
NS1 function inh – blocks influenza NS1 protein function | Potency, µM (top dose mostly 46.1 µM), for inactives: top-dose activity, positive = more growth | AID 2326 | actives 0.4% (n = 270,000); calls by dose curve; also: potency is read from the fitted curve at half-maximal effect; actives are rising curves; nearly all actives have a fitted effect of over 50% in size
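Read-out: OD600 growth recovery of NS1-expressing budding yeast. Cells grown overnight at 30C in -URA glucose medium, washed, resuspended and diluted 1:100 in 2% galactose assay medium, pH 6.0. Same strain lacking NS1 served as positive control.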
Sm TGR block – blocks Schistosoma mansoni thioredoxin glutathione reductase; Q962Y6; purified TGR, DTNB reduction, TNB absorbance 405 nm; Potency, µM (highest dose often 114 µM), inactives show at the top dose activity change, negative = inhibition, hits mostly inhibitors; actives 3% (n = 360,000); also: potency is read from the fitted curve at half-maximal effect; % is scaled to controls: 0 for no effect and ±100 for the full control effect; nearly all actives have a fitted effect of over 60% in size
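Kinetic colorimetric format: TGR-catalysed, NADPH-driven DTNB reduction monitored via TNB absorbance. Enzyme dispensed at 20 nM; compound exposure 15 min at room temperature before reaction start.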
Pf growth 96h – inhibits malaria parasite growth, 96 h. AID 504834. P. falciparum luciferase reporter growth, 96 h. actives 6.9% (n = 320,000). Potency, µM (doses to about 28.7 µM), for the others: at the highest dose activity change, negative = inhibition, hits mostly inhibitors; also: potency is read from the fitted curve at half-maximal effect; % is scaled to controls: 0 for no effect and ±100 for the full control effect
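Cell-based qHTS: luciferase-tagged P. falciparum in erythrocytes (2% hematocrit, 0.05% parasitemia final) incubated with compounds for 96 hours, 37 C, 5% CO2; luciferase detection reagent then added and luminescence measured.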
Shiga toxin inh – inhibitors of Shiga toxin in Vero cells. Vero cells, Shiga toxin protein synthesis inhibition reporter. inhibition, % at 38.7 µM. actives 9.2% (n = 290,000); in the data active = inhibition mostly above about 28%, no sharp cut-off; inactive = mostly below about 43%; also: 0% is about no effect
Starred values were filed as active, the others as inactive; ? = inconclusive; nt = no result given; ! = not confirmed by another sample; [ ] = another dose, or the depositor's remark. Unless noted, calls follow the shape of the dose curve; as a rule, active = well fitted curve in the direction sought with a large enough effect; inconclusive = small, poorly fitted or top-dose-only effect, or another doubt; inactive = no such curve, though single readings can be large; an effect the other way counts as inactive or inconclusive.

SMILES | Pf growth 48h | Cycloheximide cs | NS1 function inh | Sm TGR block | Pf growth 96h | Shiga toxin inh
CN1CCN(C(=O)c2cnn3c(C(F)(F)F)cc(-c4ccc5c(c4)OCO5)nc23)CC1 | -25% | 5 | 1% | 4% | -28% | -15
COc1ccc(NC(=O)CN(C)C(=O)CCCN2C(=O)c3cccc4cccc(c34)C2=O)cc1 | -13% | nt | nt | -8% | 1% | nt
O=C(O)c1cc(-c2ccc(-c3ccc(F)cc3)o2)nc2ccccc12 | 160% | 37 | -9% | 13µM* | 120% | 30*
Fc1cccc(Cl)c1Cn1nnc(-c2ccc3c(c2)OCO3)n1 | 104% | 62* | -32% | -1% | nt | 146*
Cc1c(C(=O)Nc2ccccc2[N+](=O)[O-])csc1-c1ccccc1 | 12% | 34* | -4% | 1% | -13% | 97*
O=C(O)CN1C(=O)NC2(CCCc3ccccc32)C1=O (stereo not drawn) | 29% | 10 | 2% | 8% | 24% | 15
OCCCNC(=S)Nc1ccc(Br)cc1Cl | 47% | 21* | 0% | 3.2µM* | 58% | 34*
COc1ccc(C(=O)/C=C2/c3ccccc3CC(C)(C)N2C)cc1OC | -4% | 6 | 6% | -22% | 12µM* | 9
CCOC(=O)c1[nH]c2ccc(OC)cc2c1NC(=O)/C=C/c1ccc2c(c1)OCO2 | -4% | 7 | 24% | 3% | 55% | 19
Cc1cccc(N(CC(=O)Nc2ccccc2-c2ccccc2)S(=O)(=O)c2ccccc2)c1C | 8.3µM* | 7 | ? | 23% | 8% | 15
Cc1ccc(S(=O)(=O)NCCc2csc3nc(-c4ccccc4C)nn23)cc1 | nt | nt | nt | 3% | nt | nt
COc1ccccc1Nc1nnc(SCC(=O)N2CC(=O)Nc3ccccc32)s1 | ? | 1 | -5% | -4% | 7.4µM* | -5
COC(=O)C1=C(c2ccc(F)cc2OCc2ccccc2)C[C@@H]2CC[C@H]1N2C(=O)NCc1ccc(N(C)C)cc1 | 12µM* | nt | nt | -10% | ? | nt
CCCOc1ccc(CNC(=O)Cn2cc3c(n2)-c2c(oc(C(=O)N4CCOCC4)c2C)CC3)cc1 | nt | nt | nt | -4% | nt | nt
O=C(C[N+]1(CC#Cc2ccccc2)CCOCC1)c1ccccc1 | 13µM* | 15 | nt | -30% | -11% | -1
CCOC(=O)c1c(C)oc2nc(C)nc(Nc3cc(C)ccc3OC)c12 | nt | nt | nt | 6% | nt | nt
COc1ccc(C(=O)C[n+]2ccc(-c3nnc4n3CCC4)cc2)cc1 | ? | -8 | -5% | -1% | ? | -12
O=C(O)CCCC(=O)Nc1ccc(N2CCCC2)cc1 | 77% | -1 | -4% | -2% | 31% | -7
O=S(=O)(c1ccccc1Br)N1CCN(c2ncccn2)CC1 | 15% | 7 | -18% | 2% | 7% | 3
Cc1cc(C)c(COCc2cc(/C=N/O)c(C)cc2C)cc1/C=N/O | nt | -1 | -2% | 6% | 10µM* | -4
Cc1nn(CC(=O)Nc2cccc(C(F)(F)F)c2)c(=O)c2cccn12 | 11% | -11 | 10% | 10% | ? | -9
COCCN(C(=O)C(C)C)c1nnc(-c2ccc(C)cc2)s1 | 78% | 29 | -25% | 0% | 69% | 83*
CC1CCCC(C)N1C(=O)COC(=O)CNC(=O)c1ccc(Cl)cc1Cl (stereo not drawn) | 34% | nt | nt | 1% | 12% | nt
CN(C)CCNC(=S)Nc1ccc(Cl)cc1Cl | 23% | 23* | 6% | 7% | 20% | 30
CN(C)C(=O)Nc1ccccc1CC[N+](=O)[O-] | -6% | 7 | nt | -25% | 17% | -2
SMILES | Pf growth 48h | Cycloheximide cs | NS1 function inh | Sm TGR block | Pf growth 96h | Shiga toxin inh
COc1ccc(OC)c(CCNC(=O)C2CCN(c3ncnc4c3nc3n4CCCCC3)CC2)c1 | -21% | -2 | 0% | -4% | ? | 2
CN(C)S(=O)(=O)n1ccnc1 | -4% | -3 | 0% | 6% | nt | -9
CCCCn1c(-c2cccc(Br)c2)nc2cc3[nH]c(=O)c(C(C)C)nc3cc21 | ? | 2 | 27% | -20% | 6.6µM* | 3
Cc1sc2ncnc(N(C)C3CCCCC3)c2c1C | 14% | 11 | 2% | -6% | 0% | 45*
CCn1nnc(NC(=O)c2sc3ccccc3c2Cl)n1 | 389% | 42* | -23% | 0% | -19% | 66*
Cc1cccc(NC2=CC(=O)OC(C)C2)c1 (stereo not drawn) | -6% | -3 | 1% | 0% | nt | -26
O=C(NCCCN1CCN(c2ccccc2F)CC1)c1ccc2nc(N3CCCCC3)sc2c1 | nt | nt | nt | -1% | nt | nt
O=C(Nc1cc(Cl)ccc1Cl)c1cc(-c2ccco2)on1 | 22% | -2 | 1% | -13% | -1% | 11
C(/C=C/c1ccco1)=N/N1CCN(c2ccccc2)CC1 | 114% | 34* | 6% | ? | 153% | 106*
Fc1ccc(-c2cnc(-c3cccs3)o2)cc1 | 329% | 42* | 5% | 3% | 0% | 134*
C=CCN(c1ccc(C(=O)OC)cc1)S(=O)(=O)c1ccccc1 | 36% | 33* | nt | -2% | 29% | 92*
Cc1ccccc1-c1nnc(-c2ccccc2)o1 | 240% | 35* | -85% | -5% | ? | 95*
O=C(c1cc(-c2ccccc2)nn1-c1ccccc1)N1CCN(S(=O)(=O)c2cccc(F)c2)CC1 | 6% | nt | nt | -3% | ? | nt
O=C(Nc1ccccc1)c1cc2c(=O)c3ccccc3oc2nc1C(F)(F)F | ? | -1 | 1% | 2% | 60% | -3
NS(=O)(=O)c1ccc(NC(=O)COC(=O)c2ccc([N+](=O)[O-])s2)cc1 | 11% | -1 | -1% | 25µM* | -11% | -3
CCCCNC(=O)c1cc2c(=O)n(CC)c3ccccc3c2s1 | 2%[0.00184 µM] | -7 | 3% | 5% | 6.6µM* | -4
O=S(=O)(c1ccc(F)cc1)N1CCC2(CC1)OCCO2 | -5% | 4 | nt | 3% | -28%[5.75 µM] | 9
O=C(CBr)c1ccc([N+](=O)[O-])c(CS(=O)(=O)c2ccc(Cl)cc2)c1 | 2%[0.00184 µM] | 7 | 10% | 5µM* | 0% | 11
CCCN1C(=O)/C(=N\OCC(=O)Nc2ccc(C(C)C)cc2)c2ccccc21 | 52% | 0 | 28% | -18% | 34% | -8
O=C(CCNC(=O)c1ccc([N+](=O)[O-])cc1)Nc1ccc(F)cc1 | -2% | -4 | -2% | -14% | -12% | -8
S=c1[nH]nc(-c2cc3ccccc3o2)n1Cc1ccccc1 | -3% | -2 | -1% | -11% | -11% | -7
Cn1cnc([N+](=O)[O-])c1Oc1ccc2ccccc2c1 | -4% | -2 | -6% | 14µM* | -26% | -3
CCCN1C(=O)c2[nH]nc(-c3cc(Cl)c(C)cc3O)c2C1c1ccc(O)c(OC)c1 (stereo not drawn) | ? | -1 | 10% | 7% | 10µM* | -7
CCOC(=O)c1cc(-c2cccs2)nc2c1c(C)nn2-c1ccccn1 | -21% | 4 | nt | 0% | ? | -4
COc1ccc(CNC(=O)CCc2ccc(S(=O)(=O)N3CCCCCC3)cc2)cc1 | ? | nt | nt | -2% | ? | nt
C#C[C@]1(O)CC[C@H]2[C@@H]3CCC4=Cc5oncc5C[C@]4(C)[C@H]3CC[C@@]21C | -5% | nt | nt | nt | -17% | nt
Cc1ccc(CC(=O)NCc2nc(-c3ccccc3)no2)cc1 | nt | nt | nt | 14% | nt | nt
c1ccc(-c2nnc(C3CC(c4cccnc4)=NO3)o2)cc1 (stereo not drawn) | 34% | 15* | 12% | -5% | -1% | 20
